{"source": "paper PMC7862700", "about": "“An all-to-all approach to the identification of sequence-specific readers for epigenetic DNA modifications on cytosine”", "experiment_in_all_cases": "DAPPL (digital affinity profiling via proximity ligation, sequencing); 10 mM Tris-HCl pH 7.5, 50 mM NaCl, 1 mM DTT, 4% glycerol, room temperature, 30 min; GST-TFs on glutathione beads, 16-mer random dsDNA library, 0.1% formaldehyde crosslink after washing; high values mean tight binding", "key": {"FEV": {"target": "T1, FEV (Homo sapiens, UniProt Q99581 1-238)", "T1 sequence": "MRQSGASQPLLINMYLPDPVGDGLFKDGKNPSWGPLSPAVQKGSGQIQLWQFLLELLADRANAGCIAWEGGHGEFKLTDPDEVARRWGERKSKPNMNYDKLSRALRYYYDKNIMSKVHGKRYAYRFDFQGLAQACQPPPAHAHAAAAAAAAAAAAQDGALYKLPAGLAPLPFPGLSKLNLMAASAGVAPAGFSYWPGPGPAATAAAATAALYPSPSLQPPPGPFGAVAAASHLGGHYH", "settings": "protein: recombinant; tags: N-terminal GST; dsDNA, one strand shown", "procedure,_shortened": "(§1)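 Human transcription factors were made in yeast as GST fusions, captured on glutathione beads and barcoded with DNA. With a tag-only sample included, the pool was incubated with 200 nmole of a random double-stranded 16-mer DNA library in Tris/NaCl/DTT/glycerol buffer at room temperature for 30 min, then crosslinked with 0.1% formaldehyde after washing, ligated by proximity, amplified and sequenced. For binding signal, each hexamer's read frequency for a factor is divided by its frequency for the tag-only sample.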"}, "ETV5": {"target": "ETV5 (Homo sapiens, UniProt P41161 1-510)", "sequence (P41161 whole entry)": "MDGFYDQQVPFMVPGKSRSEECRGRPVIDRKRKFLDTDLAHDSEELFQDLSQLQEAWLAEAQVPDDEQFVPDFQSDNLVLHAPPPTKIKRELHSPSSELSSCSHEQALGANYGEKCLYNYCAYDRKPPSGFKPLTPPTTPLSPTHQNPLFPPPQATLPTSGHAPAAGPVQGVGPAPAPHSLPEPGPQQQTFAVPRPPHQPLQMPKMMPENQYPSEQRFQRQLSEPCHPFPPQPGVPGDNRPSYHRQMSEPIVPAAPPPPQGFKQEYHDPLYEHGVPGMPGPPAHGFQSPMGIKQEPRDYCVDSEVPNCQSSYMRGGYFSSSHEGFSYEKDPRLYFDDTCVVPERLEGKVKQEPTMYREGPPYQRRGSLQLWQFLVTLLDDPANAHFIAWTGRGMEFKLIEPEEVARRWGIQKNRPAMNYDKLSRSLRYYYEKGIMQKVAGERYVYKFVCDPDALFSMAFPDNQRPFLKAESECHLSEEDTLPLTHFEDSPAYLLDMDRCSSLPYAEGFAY", "settings": "protein: recombinant; tags: N-terminal GST; dsDNA, one strand shown", "procedure,_shortened": "as §1"}, "HSF1": {"target": "HSF1 (Homo sapiens, UniProt Q00613 1-529)", "sequence (Q00613 whole entry)": "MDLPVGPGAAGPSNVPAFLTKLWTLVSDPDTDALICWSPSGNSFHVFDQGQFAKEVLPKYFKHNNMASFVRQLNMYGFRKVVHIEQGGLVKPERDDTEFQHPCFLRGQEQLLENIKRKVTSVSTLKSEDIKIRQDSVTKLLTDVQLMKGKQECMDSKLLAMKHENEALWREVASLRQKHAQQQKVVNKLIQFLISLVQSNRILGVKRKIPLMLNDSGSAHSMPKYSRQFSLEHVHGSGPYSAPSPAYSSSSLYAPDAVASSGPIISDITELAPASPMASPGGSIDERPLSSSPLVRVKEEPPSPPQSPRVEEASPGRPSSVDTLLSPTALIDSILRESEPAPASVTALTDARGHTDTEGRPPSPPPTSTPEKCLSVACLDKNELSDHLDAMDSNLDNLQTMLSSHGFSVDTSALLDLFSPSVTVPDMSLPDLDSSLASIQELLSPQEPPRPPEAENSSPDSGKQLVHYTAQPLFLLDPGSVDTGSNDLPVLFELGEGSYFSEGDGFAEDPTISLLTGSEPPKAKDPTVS", "settings": "protein: recombinant; tags: N-terminal GST; chain copies: 3; dsDNA, one strand shown", "procedure,_shortened": "as §1"}, "SPIC": {"target": "T2, SPIC (Homo sapiens, UniProt Q8N5J4 1-248)", "T2 sequence": "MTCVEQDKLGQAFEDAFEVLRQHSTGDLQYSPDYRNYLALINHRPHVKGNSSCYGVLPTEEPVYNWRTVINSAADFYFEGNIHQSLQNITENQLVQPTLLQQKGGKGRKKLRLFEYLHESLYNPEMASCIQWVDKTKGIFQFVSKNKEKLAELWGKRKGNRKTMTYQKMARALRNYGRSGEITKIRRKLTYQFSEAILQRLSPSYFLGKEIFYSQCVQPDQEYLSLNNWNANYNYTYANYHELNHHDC", "settings": "protein: recombinant; tags: N-terminal GST; dsDNA, one strand shown", "procedure,_shortened": "as §1"}, "ELF4": {"target": "ELF4 (Homo sapiens, UniProt Q99607 1-663)", "sequence (Q99607 whole entry)": "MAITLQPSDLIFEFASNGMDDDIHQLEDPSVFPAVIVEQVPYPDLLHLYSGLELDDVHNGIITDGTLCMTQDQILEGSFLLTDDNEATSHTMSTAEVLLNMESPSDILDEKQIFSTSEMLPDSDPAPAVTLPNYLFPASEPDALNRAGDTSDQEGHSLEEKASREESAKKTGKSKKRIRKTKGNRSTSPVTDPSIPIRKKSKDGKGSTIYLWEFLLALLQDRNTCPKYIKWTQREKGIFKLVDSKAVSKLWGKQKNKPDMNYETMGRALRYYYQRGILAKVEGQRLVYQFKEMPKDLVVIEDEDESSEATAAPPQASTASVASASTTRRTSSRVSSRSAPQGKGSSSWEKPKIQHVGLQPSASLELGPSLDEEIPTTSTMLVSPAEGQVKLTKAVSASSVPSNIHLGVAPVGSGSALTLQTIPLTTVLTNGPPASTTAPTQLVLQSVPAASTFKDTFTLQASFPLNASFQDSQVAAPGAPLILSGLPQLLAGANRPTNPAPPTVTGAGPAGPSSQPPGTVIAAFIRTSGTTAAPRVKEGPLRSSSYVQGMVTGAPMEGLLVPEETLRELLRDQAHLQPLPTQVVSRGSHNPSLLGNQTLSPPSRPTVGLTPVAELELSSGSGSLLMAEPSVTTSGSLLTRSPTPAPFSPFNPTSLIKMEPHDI", "settings": "protein: recombinant; tags: N-terminal GST; dsDNA, one strand shown", "procedure,_shortened": "as §1"}, "ELK4": {"target": "T3, ELK4 (Homo sapiens, UniProt P28324-2 1-405)", "T3 sequence": "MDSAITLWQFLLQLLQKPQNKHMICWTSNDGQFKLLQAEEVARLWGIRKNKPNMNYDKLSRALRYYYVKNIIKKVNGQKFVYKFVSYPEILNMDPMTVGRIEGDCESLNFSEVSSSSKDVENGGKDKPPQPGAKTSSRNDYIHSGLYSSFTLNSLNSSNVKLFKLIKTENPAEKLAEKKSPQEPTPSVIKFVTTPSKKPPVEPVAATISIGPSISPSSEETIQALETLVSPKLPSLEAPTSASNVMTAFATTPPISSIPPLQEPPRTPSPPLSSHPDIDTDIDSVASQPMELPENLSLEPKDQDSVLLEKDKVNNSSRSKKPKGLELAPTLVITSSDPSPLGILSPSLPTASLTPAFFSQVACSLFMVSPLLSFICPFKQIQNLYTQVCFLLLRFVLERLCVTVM", "settings": "protein: recombinant; tags: N-terminal GST; dsDNA, one strand shown", "procedure,_shortened": "as §1"}, "ETV2": {"target": "T4, ETV2 (Homo sapiens, UniProt O00321 1-342)", "T4 sequence": "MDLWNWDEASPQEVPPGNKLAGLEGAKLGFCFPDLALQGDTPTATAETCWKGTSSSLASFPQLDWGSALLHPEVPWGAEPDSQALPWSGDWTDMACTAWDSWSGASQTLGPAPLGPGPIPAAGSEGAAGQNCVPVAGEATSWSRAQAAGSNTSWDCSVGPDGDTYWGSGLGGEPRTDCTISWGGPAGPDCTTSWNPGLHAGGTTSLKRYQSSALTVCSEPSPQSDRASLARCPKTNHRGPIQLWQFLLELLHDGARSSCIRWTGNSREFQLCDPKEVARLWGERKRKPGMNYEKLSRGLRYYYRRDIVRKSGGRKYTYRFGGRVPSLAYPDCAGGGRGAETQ", "settings": "protein: recombinant; tags: N-terminal GST; dsDNA, one strand shown", "procedure,_shortened": "as §1"}, "ELF3": {"target": "T5, ELF3 (Homo sapiens, UniProt P78545 1-371)", "T5 sequence": "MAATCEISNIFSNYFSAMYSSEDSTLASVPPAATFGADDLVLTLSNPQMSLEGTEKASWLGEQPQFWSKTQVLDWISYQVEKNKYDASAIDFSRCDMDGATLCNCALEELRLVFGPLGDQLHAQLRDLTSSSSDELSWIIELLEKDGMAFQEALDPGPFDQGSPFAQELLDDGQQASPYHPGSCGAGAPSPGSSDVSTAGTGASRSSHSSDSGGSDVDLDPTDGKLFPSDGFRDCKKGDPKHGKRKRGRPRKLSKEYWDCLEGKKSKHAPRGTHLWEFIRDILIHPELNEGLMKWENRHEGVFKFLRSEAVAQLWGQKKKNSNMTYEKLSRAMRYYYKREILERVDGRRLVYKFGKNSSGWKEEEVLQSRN", "settings": "protein: recombinant; tags: N-terminal GST; dsDNA, one strand shown", "procedure,_shortened": "as §1"}, "CRX": {"target": "CRX (Homo sapiens, UniProt O43186 1-299)", "sequence (O43186 whole entry)": "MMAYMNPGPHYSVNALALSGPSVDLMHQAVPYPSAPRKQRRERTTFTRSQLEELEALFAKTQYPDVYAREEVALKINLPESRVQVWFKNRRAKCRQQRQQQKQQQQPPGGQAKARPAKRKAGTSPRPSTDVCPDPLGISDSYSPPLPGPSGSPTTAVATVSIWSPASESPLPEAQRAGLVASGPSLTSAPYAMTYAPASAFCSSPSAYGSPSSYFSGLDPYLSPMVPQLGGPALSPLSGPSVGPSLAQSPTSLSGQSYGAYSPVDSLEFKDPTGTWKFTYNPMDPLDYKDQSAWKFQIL", "settings": "protein: recombinant; tags: N-terminal GST; dsDNA, one strand shown", "procedure,_shortened": "as §1"}}, "data": [{"sequence": "GTATAT", "values": [{"measurement": "binding signal", "setting": "FEV", "result": "1.06 fold enrichment (6-mer frequency, TF over GST control)"}, {"measurement": "binding signal", "setting": "ETV5", "result": "1.19 fold enrichment (6-mer frequency, TF over GST control)"}, {"measurement": "binding signal", "setting": "HSF1", "result": "1.04 fold enrichment (6-mer frequency, TF over GST control)"}, {"measurement": "binding signal", "setting": "SPIC", "result": "1.18 fold enrichment (6-mer frequency, TF over GST control)"}, {"measurement": "binding signal", "setting": "ELF4", "result": "1.17 fold enrichment (6-mer frequency, TF over GST control)"}, {"measurement": "binding signal", "setting": "ELK4", "result": "1.21 fold enrichment (6-mer frequency, TF over GST control)"}, {"measurement": "binding signal", "setting": "ETV2", "result": "1.12 fold enrichment (6-mer frequency, TF over GST control)"}, {"measurement": "binding signal", "setting": "ELF3", "result": "1.02 fold enrichment (6-mer frequency, TF over GST control)"}, {"measurement": "binding signal", "setting": "CRX", "result": "1.07 fold enrichment (6-mer frequency, TF over GST control)"}]}]}
